Screening results (PubChem)
Rows were chosen to be rich in hits. Some 6.3% of all compounds tested hit in one or more screens of this group.
Mdm2 MdmX PPI – inhibitors of human Mdm2/MdmX interaction. O15151+Q00987. SaOS-2 split-luciferase Mdm2/MdmX complementation, luminescence. inhibition, % at 8 µM. actives 3% (n = 330,000);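 active = inhibition of at least 50% at 8 µM in the primary screen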
Target sequence (O15151 whole entry, looked up): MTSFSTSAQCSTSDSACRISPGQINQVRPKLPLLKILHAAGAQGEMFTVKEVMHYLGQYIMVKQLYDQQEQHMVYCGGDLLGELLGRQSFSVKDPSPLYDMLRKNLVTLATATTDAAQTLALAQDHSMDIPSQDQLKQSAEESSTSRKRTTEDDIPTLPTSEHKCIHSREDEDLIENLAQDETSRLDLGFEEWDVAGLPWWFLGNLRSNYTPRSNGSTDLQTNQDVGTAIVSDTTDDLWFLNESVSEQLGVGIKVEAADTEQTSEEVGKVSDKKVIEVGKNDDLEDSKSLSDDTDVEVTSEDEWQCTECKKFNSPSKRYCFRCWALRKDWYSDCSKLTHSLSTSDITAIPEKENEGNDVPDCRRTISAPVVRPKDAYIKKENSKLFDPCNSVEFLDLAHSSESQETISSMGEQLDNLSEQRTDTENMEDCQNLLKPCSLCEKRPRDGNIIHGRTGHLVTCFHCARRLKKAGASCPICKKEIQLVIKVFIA
Target sequence (Q00987 whole entry, looked up): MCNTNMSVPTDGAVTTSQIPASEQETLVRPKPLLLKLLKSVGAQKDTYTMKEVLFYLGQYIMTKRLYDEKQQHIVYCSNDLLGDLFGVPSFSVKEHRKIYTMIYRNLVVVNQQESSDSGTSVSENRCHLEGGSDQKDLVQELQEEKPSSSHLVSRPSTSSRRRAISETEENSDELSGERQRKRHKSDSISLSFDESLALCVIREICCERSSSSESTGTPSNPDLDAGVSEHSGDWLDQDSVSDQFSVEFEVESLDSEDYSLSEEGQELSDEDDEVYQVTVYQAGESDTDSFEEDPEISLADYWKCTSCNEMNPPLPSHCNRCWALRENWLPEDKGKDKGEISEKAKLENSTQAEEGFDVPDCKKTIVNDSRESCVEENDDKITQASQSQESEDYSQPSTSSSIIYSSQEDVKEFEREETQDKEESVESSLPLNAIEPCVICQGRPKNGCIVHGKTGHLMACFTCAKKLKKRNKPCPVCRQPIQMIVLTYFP
TIM10 inh – TIM10 yeast growth inhibition; S. cerevisiae TIM10 strain growth, BacTiter-Glo luminescence, 24 h; inhibition, % at 10 µM; actives 1.4% (n = 330,000); AID 463195;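 active = inhibition of 40% or more at the single tested concentration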;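 also: wild-type TIM10 isogenic control strain grown at permissive 25 °C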
tim23-1 inh – tim23-1 yeast growth inhibition; actives 1.3% (n = 330,000); S. cerevisiae tim23-1 growth, BacTiter-Glo luminescence, 24 h; inhibition, % at 20 µM;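 active = growth inhibition of the mutant yeast at or above 50%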;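 also: temperature-sensitive mutant grown at 25 °C; plate controls were DMSO-treated mutant yeast for no effect and medium wells lacking yeast for full effect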
tim10-1 inh – tim10-1 yeast growth inhibition. inhibition, % at 20 µM. AID 463190. S. cerevisiae tim10-1 ts strain growth, BacTiter-Glo, 24 h. actives 2.2% (n = 330,000);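 active = inhibition of at least 40%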;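 also: mutant grown at 25 °C; 0% = DMSO wells with yeast and 100% = wells holding no yeast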
MPTP inh – permeability transition pore inhibition. isolated mouse mitochondria, Ca2+ swelling absorbance, 30 min. inhibition, % at 10 µM. actives 1.4% (n = 360,000). AID 602449;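 active = inhibition of 50% or more, scaled per plate between neutral and stimulator controls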;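 also: 0% = DMSO wells given calcium and 100% = 1 mM EGTA wells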
Mdm2-MdmX conf – confirmation of human Mdm2/MdmX interaction inhibitors. inhibition, % at 8 µM. Mdm2-MdmX binding, luminescent assay. AID 489028. actives 55% (n = 10,000). shares compounds with Mdm2 MdmX PPI; in the data active = inhibition above about 40%
Full FLuc ctr – full-length luciferase inhibition in Mdm2/MdmX counter-screen; actives 77% (n = 6,200); inhibition, % at 8 µM; SaOS-2 full-length luciferase counterscreen, luminescence; shares compounds with Mdm2 MdmX PPI;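 active = mean inhibition at 8 µM reaching about 37%, which flags the compound as non-specific, limit read from the data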;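 also: p53-null SaOS-2 cells with luciferase driven by a doxycycline-inducible promoter; compound on cells about two nights before reading with doxycycline added after day one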
* = called active by the depositor; / = not tested or not shown.

SMILES	Mdm2 MdmX PPI	TIM10 inh	tim23-1 inh	tim10-1 inh	MPTP inh	Mdm2-MdmX conf	Full FLuc ctr
Cc1cccc(C)c1NC(=O)C(c1ccccc1)N1CCC(Cc2ccccc2)CC1 (centres undefined)	/	/	/	/	2.6	/	/
COc1ccccc1-c1nnc2n1N=C(c1ccc(O)c(O)c1)CS2	50.3*	10.4	1.2	4.5	3.9	58.1*	139.8*
O=C(/C=C/c1ccco1)NC(=S)Nc1ccc(O)c(-c2nc3ccccc3s2)c1	76.9*	15.8	9.3	14.9	2.2	31.9	71.7*
CN(C)CCNc1ncnc2c1ncn2[C@H]1CN(Cc2ccncc2)C[C@@H](CO)O1	/	/	/	/	-0.5	/	/
CC(=O)c1c(C)[nH]c(C(=O)OCC(=O)c2c(N)n(C)c(=O)n(C)c2=O)c1C	55.9*	-27.7	-34.3	-14.3	/	2.2	/
CC1(C(=O)NS(=O)(=O)c2ccccc2Cl)CCN1C(=O)COc1ccc(Cl)cc1 (centres undefined)	/	/	/	/	-2.1	/	/
O=C1C2C3C=CC(CC3)C2S(=O)(=O)C2C3C=CC(CC3)C12 (centres undefined)	/	/	/	/	0.4	/	/
CC1(C(=O)NCC2CC2)Cc2c(-c3cccc(C(F)(F)F)c3)ccnc2O1 (centres undefined)	/	/	/	/	-0.5	/	/
O=C(COc1ccc(Br)cc1Cl)NC(=O)Nc1ccc2c(c1)OCCO2	52.8*	-24.0	-10.4	2.1	-0.2	5.5	/
Cn1ccnc1SCC(=O)Nc1cccc2ccccc12	-15.6	1.2	15.7	6.1	-1.0	/	/
Cc1cccc(CC(=O)Nc2cc(C)c3c(=O)oc4ccccc4c3n2)c1	38.5	-1.0	10.1	2.8	0.9	/	/
CCCCNC(=O)C1c2ccccc2OCC(=O)N1CC(F)(F)F (centres undefined)	/	/	/	/	1.4	/	/
CSCCC(C(=O)Nc1c(C)cccc1C)n1c(-c2cnc(C)cn2)nc2ccccc21 (centres undefined)	/	/	/	/	0.3	/	/
N#CC(=C(O)COC(=O)CCCNC(=O)c1ccc(Cl)cc1)c1nc2ccccc2[nH]1	/	/	/	/	-0.2	/	/
CCN(CC)CCC(=O)N1c2ccccc2Sc2ccc(Cl)cc21	56.3*	16.6	13.2	21.7	27.8	38.5	65.2*
COc1cc(C(=O)NC(=S)Nc2cccc(-c3cc4ccccc4oc3=O)c2)cc(OC)c1OC	52.8*	-4.6	4.3	-0.8	12.1	33.1	/
CC(=O)N1N=C(c2ccc(Cl)cc2)CC1c1ccc([N+](=O)[O-])cc1 (centres undefined)	9.4	19.2	33.1	26.0	0.5	/	/
Cc1ccc(C)c(C(O)c2ncc(-c3ccc(C(F)(F)F)cc3)[nH]2)c1 (centres undefined)	/	/	/	/	3.0	/	/
Cc1ccc(NC(=S)N(CCN2CCOCC2)Cc2ccccc2F)cc1	-10.4	5.5	20.9	24.7	3.2	/	/
COCCn1c(C)cc(C2=NNC(=Nc3ccc(Cl)cc3Cl)SC2)c1C	29.1	2.2	6.1	4.1	1.2	/	/
O=c1ccc2cc(S(=O)(=O)N3CCN(c4ccc(Cl)cc4)CC3)ccc2o1	24.8	3.0	-15.9	-5.8	1.1	/	/
Clc1ccccc1/C=C/c1nc(-c2ccccn2)no1	66.4*	7.1	43.3	21.5	1.8	54.4*	94.5*
O=C(CN1c2ccccc2Sc2ccccc21)NNC(=O)Nc1cccc(Cl)c1	67.4*	10.9	28.7	22.9	38.4	23.6	90.1*
COc1ccc(-c2nn(-c3ccccc3)cc2C(=O)NC(=S)Nc2cc(Cl)ccc2Cl)cc1	73.7*	-7.0	-10.6	3.5	2.5	43.5*	51.0*
O=c1cc(CO)oc(C(Nc2ccccn2)c2cccc(F)c2)c1O (centres undefined)	-22.6	0.2	0.7	-8.6	-1.5	/	/
SMILES	Mdm2 MdmX PPI	TIM10 inh	tim23-1 inh	tim10-1 inh	MPTP inh	Mdm2-MdmX conf	Full FLuc ctr
COc1cc(Nc2c3c(nc4ccccc24)CCCC3)cc(OC)c1OC	68.3*	2.2	2.0	8.1	1.6	63.6*	76.5*
c1ccc(C2(CN3CCNC[C@H]3Cc3cccc4ccccc34)CC2)cc1	52.8*	7.7	10.1	13.1	0.4	38.1	91.0*
CS(=O)(=O)N1CCN(c2ccc(NC(=S)NC(=O)c3cccs3)cc2)CC1	-10.0	4.5	0.9	-9.2	-4.0	/	/
CCOc1ccc(NC(=O)C(Cc2ccccc2)N2C(=O)c3cccc4cccc(c34)C2=O)cc1 (centres undefined)	50.2*	-4.3	14.0	-3.1	-2.7	47.2*	97.7*
COC(=O)c1cn(C(=O)c2ccc(C)cc2C)c2ccccc12	61.2*	10.4	23.1	19.1	-0.8	53.3*	56.2*
C[C@H]1CN([C@@H](C)CO)C(=O)c2cc(NC(=O)C3CCCCC3)ccc2O[C@H]1CN(C)Cc1ccc(-c2ccccc2)cc1	81.3*	-0.2	8.3	-2.0	-1.3	23.4	/
CCCCC(=O)NC(c1cccs1)c1cc(Cl)c2cccnc2c1O (centres undefined)	84.7*	13.1	43.9	22.9	7.7	75.3*	28.5
C#Cc1ccc([C@@H]2C=C(C(=O)N3CCN(Cc4ccccc4)CC3)O[C@H](OCCCCO)C2)cc1	56.7*	24.0	26.1	25.4	1.1	77.2*	36.8*
COc1ccc(OCC(=O)Nc2ccccc2N2CCCCC2)cc1	60.8*	17.7	6.6	1.4	-1.0	76.0*	59.1*
Cc1ccc(S(=O)(=O)Nc2cccc3c2O[C@H](CN(C)Cc2ccccc2)[C@@H](C)CN([C@H](C)CO)C3=O)cc1	-10.4	5.5	6.9	4.7	0.8	/	/
COc1ccccc1CNC(=O)COc1cc(O)c2c(c1)OC(C)(C)CC2=O	/	/	/	/	1.3	/	/
CCOc1ccc(-n2nnnc2SCC(=O)c2ccccc2)cc1	67.8*	10.8	-0.9	-0.7	-1.2	14.6	/
Cc1ccc(OCC(=O)NNC(=S)NC(=O)c2cccs2)c(C)c1	51.5*	-12.3	-42.8	-6.8	3.2	9.1	/
O=C(Nc1cccc(NC(=O)c2cc([N+](=O)[O-])ccc2Cl)n1)c1cc([N+](=O)[O-])ccc1Cl	96.4*	32.6	20.1	14.8	8.2	95.7*	49.5*
COc1cccc(/C=N/Nc2cc(N3CCOCC3)ncn2)c1O	73.4*	-20.1	47.0	-12.8	-0.6	61.4*	63.2*
Cc1ccc(NC(=O)Cn2ncc(Cl)c(Cl)c2=O)cc1S(=O)(=O)N1CCCCC1	100.3*	5.5	5.1	7.1	-2.4	85.4*	54.2*
CC(C)(C)OC(=O)N1CCc2onc(-c3ccccc3F)c2C1=O	/	/	/	/	1.1	/	/
Clc1ccc2c(c1)CCc1cccnc1C2=C1CCNCC1	61.3*	8.3	7.2	12.3	/	35.7	/
COC(=O)c1c(NC(=O)CSc2ncnc3c2cnn3-c2ccccc2Cl)sc2c1CCCC2	53.3*	6.2	20.2	13.6	8.9	12.8	/
Clc1cccc(-c2sc(Nc3ccccc3)n[n+]2-c2ccccc2)c1Cl	7.2	8.5	12.8	18.0	45.2	/	/
CC1CCN(S(=O)(=O)c2ccc(C(=O)Nc3nnc(-c4ccco4)o3)cc2)CC1	54.4*	-16.3	6.5	-12.6	-0.5	47.9*	34.2
CN(C)S(=O)(=O)c1ccc(C(=O)Nc2nnc(-c3ccc4c(c3)CCCC4)o2)cc1	60.4*	-0.9	2.4	12.0	-24.6	23.4	/
